# From PubChem BioAssay (NCI)
# “And” between values parts separate entries of the source, which are not always exact repeats. Equal values may be shown once. This is part of a sample that, as a whole, favours compounds with a hit. Of some 83,000 tested, about 20% had one in any assay.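 For each line, cells grew in 96-well plates with the test compound present at a single concentration for 48 hours.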 The source made the active and inactive calls. The calls were made as follows: active = growth percent below 10; inactive = the rest.
# Tests used:
# Assay in all cases: NCI-60 one-dose screen, 48 h (100 = growth as untreated, 0 = no growth, -100 = all killed)
# HCT-15 colon = settings: 10 µM
# HT29 colon = settings: 10 µM
# SNB-75 CNS = settings: 10 µM
# SNB-19 CNS = settings: 10 µM
# U251 CNS = settings: 10 µM
# PC-3 prostate = settings: 10 µM
# SK-MEL-5 melanoma = settings: 10 µM
# SK-MEL-2 melanoma = settings: 10 µM
# UACC-62 melanoma = tested on: UACC-62 melanoma
# LOX IMVI melanoma = settings: 10 µM
Structure (SMILES),growth (HCT-15 colon),growth (HT29 colon),growth (SNB-75 CNS),growth (SNB-19 CNS),growth (U251 CNS),growth (PC-3 prostate),growth (SK-MEL-5 melanoma),growth (SK-MEL-2 melanoma),growth (UACC-62 melanoma; 10 µM),growth (UACC-62 melanoma; 25 µM),growth (UACC-62 melanoma; 100 µM),growth (LOX IMVI melanoma)
COc1cccc(C(c2cc3c(cc2O)OCO3)N2CCOCC2)c1OC (stereo not drawn),97.4% (inactive),106% (inactive),91.2% (inactive),98.5% (inactive),101% (inactive),95.7% (inactive),99.1% (inactive),101% (inactive),,,,
O=S(=O)(c1cc(Cl)ccc1O)c1cc(Cl)ccc1O,94.2% (inactive),105% (inactive),77.1% (inactive),91.8% (inactive),76.7% (inactive),80.6% (inactive),53.5% (inactive),64% (inactive),,,,
O=c1[nH]cc(/C=N\Nc2ccccc2)c(=O)[nH]1,41.1% (inactive),58.8% (inactive),102% (inactive),103% (inactive),69.6% (inactive),52.1% (inactive),57.8% (inactive),46.1% (inactive),7.82% (active),,,
C=C1N(C)c2ccc(Cl)cc2C1(C)C,106% (inactive),35.7% (inactive),62% (inactive),55.1% (inactive),22.8% (inactive),32.9% (inactive),90.5% (inactive),101% (inactive),,,,
CC[C@@]1(OC(=O)CN(C)C)C(=O)OCc2c1cc1n(c2=O)Cc2cc3c(N)cccc3nc2-1,6.43% (active),4.94% (active),-10.5% (active),11.2% (inactive),3.98% (active),18% (inactive),,-17.4% (active),-77.8% (active),,,
CO[C@@]12[C@H](COC(N)=O)C3=C(C(=O)C(C)=C(N)C3=O)N1C[C@@H]1N[C@@H]12,,,,,,,,,,-83.6% (active) and -100% (active),,
O=C1C=CC(=O)N1c1ccc(N2C(=O)C=CC2=O)cc1,91.4% (inactive),105% (inactive),95.6% (inactive),,101% (inactive),112% (inactive),103% (inactive),108% (inactive),,,,
Clc1c(Cl)c(Cl)c2c(nnn2C2CCCO2)c1Cl (stereo not drawn),,,,,,,,,,,-55.3% (active) and -99.6% (active),
CCOC(=O)[C@]1(Br)CC[C@@]1(Br)C(=O)OCC,89.2% (inactive),83.1% (inactive),92.4% (inactive),106% (inactive),98.3% (inactive),97.3% (inactive),103% (inactive),91.7% (inactive),,,,
O=[N+]([O-])c1cc(S(=O)(=O)Nc2ccccc2)ccc1Cl,96.5% (inactive),101% (inactive),69.3% (inactive),95.5% (inactive),100% (inactive),94.3% (inactive),92.8% (inactive),93.3% (inactive),,,,
COc1ccc2c(c1)[nH]c1c(/C=C/c3ccccc3)nccc12,43.9% (inactive),21.6% (inactive),35.7% (inactive),76.5% (inactive),70.4% (inactive),42.5% (inactive),72.8% (inactive),89.5% (inactive),,,,
NCc1c(O)ccc2ccccc12,98.2% (inactive),103% (inactive),73.5% (inactive),,103% (inactive),84.9% (inactive),86.3% (inactive),98.2% (inactive),,,,
COc1ccc(N)c2c1C(=O)c1ccccc1C2=O,87.1% (inactive),93.6% (inactive),95.6% (inactive),101% (inactive),97.9% (inactive),89.6% (inactive),,99.5% (inactive),,,,
COc1ccc2oc(-c3ccc(Cl)cc3)c(N3CCN(C)CC3)c2c1,28.9% (inactive),-1.44% (active),18.3% (inactive),48.6% (inactive),20.1% (inactive),4.07% (active),-14.8% (active),-15.9% (active),,,,
CN(CC(=O)O)c1ccc(/C=C/c2ccnc3ccccc23)cc1,84.5% (inactive),88.6% (inactive),90.3% (inactive),87.9% (inactive),80.3% (inactive),71.2% (inactive),93% (inactive),89% (inactive),,,,
Cc1c(-c2ccccc2)[nH]c2ccccc12,106% (inactive),103% (inactive),89.9% (inactive),110% (inactive),106% (inactive),87.8% (inactive),,115% (inactive),96.3% (inactive),,,
O=C(NC(=S)Nc1ccccn1)c1ccccc1,100% (inactive),87.5% (inactive),74.8% (inactive),95.4% (inactive),94.9% (inactive),77.9% (inactive),93.3% (inactive),127% (inactive),,,,
CN(C)CCNc1cccc2sc3ccc(O)cc3c(=O)c12,26.9% (inactive),6.36% (active),31.8% (inactive),57.4% (inactive),,38.7% (inactive),44% (inactive),64% (inactive),57.8% (inactive),,,18.3% (inactive)
O=C1c2ccccc2CCC1(Br)Br,-57% (active),12% (inactive),56.6% (inactive),89.4% (inactive),,54.5% (inactive),,,,,,
Cc1cc(C)c(N2C(=O)CC(Sc3ccccc3N)C2=O)c(C)c1 (stereo not drawn),58% (inactive),66.2% (inactive),55.7% (inactive),83.1% (inactive),81.3% (inactive),68.4% (inactive),,88.5% (inactive),,,,
Cc1cc(N=C2C=CC(=[N+](C)C)C=C2)c(N)cc1N,109% (inactive),93.8% (inactive),102% (inactive),87.3% (inactive),93.2% (inactive),,90% (inactive),106% (inactive),,,,
COc1cc(N)ccc1Nc1c2ccccc2nc2ccccc12,-10.1% (active),-62.4% (active),91% (inactive),99.7% (inactive),,59% (inactive),85% (inactive),109% (inactive),,,,
Cn1ncc2cc3c(Nc4ccc(Cl)cc4)cccc3nc21,88.1% (inactive),78.7% (inactive),97.2% (inactive),99.3% (inactive),81.2% (inactive),79.8% (inactive),82.1% (inactive),99.4% (inactive),,,,
COc1ccc(C(C#N)=C2C=CC(=NO)C=C2)cc1,91.5% (inactive),,91.6% (inactive),111% (inactive),53.9% (inactive),50.4% (inactive),80.3% (inactive),,,,,
O=C(CCc1ccccc1)ON1C(=S)C(c2ccccc2)(c2ccccc2)N=C1Sc1ccccc1,,,,,,,,,,,10.7% (inactive) and 0.462% (active),
CCC(C)(c1ccc(O)c(C)c1)c1ccc(O)c(C)c1,99.1% (inactive),104% (inactive),64.8% (inactive),105% (inactive),94.4% (inactive),86.1% (inactive),95.2% (inactive),94.4% (inactive),,,,
